Data on 10 molecules can be found in PubChem BioAssay AID2592 (National Center for Advancing Translational Sciences (NCATS), 2010).

Inconclusive results are not listed. Calls of active or inactive are those of the source. The call rests on the fitted dose curve; in most records, active means well fitted inhibition curve with a large enough effect; inconclusive means small, poorly fitted or top-dose-only effect, or effect the other way; inactive means flat fitted curve, though single readings scatter.

Chain of Lysosomal acid glucosylceramidase (Homo sapiens) (P04062 whole entry, looked up): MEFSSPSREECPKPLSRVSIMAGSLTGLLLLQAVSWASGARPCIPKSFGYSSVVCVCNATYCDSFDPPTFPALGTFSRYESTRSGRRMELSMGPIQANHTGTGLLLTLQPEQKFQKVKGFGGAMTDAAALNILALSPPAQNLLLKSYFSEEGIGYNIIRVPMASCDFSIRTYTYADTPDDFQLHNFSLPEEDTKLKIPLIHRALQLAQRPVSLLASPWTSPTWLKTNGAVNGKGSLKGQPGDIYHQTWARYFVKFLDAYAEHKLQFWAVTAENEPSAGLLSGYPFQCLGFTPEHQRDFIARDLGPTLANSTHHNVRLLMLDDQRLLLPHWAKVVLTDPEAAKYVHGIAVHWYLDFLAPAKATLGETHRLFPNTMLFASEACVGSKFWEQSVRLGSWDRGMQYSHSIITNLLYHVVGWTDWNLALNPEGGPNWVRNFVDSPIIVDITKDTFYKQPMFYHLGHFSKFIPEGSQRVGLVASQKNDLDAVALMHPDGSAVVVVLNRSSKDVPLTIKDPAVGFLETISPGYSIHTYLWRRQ

This assay addresses Lysosomal acid glucosylceramidase (Homo sapiens) (UniProt P04062). The assay is described as follows: qHTS Assay for Inhibitors and Activators of N370S glucocerebrosidase as a Potential Chaperone Treatment of Gaucher Disease: Activity in Non-Mutant Spleen Homogenate. The conditions noted are these: human spleen homogenate GC, 4MU-glucoside fluorescence; series mostly up to 57.5 µM. From the text:
NIH Chemical Genomics Center [NCGC] NIH Molecular Libraries Probe Production Centers Network [MLPCN] MLPCN Grant: MH086442-01 Assay Submitter (PI): Wei Zheng Glucocerebrosidase (GC) catalyzes the hydrolysis of beta-glucocerebroside to glucose and ceramide in lysosomes. Mutations in the glucocerebrosidase gene result in Gaucher disease, an autosomal recessive lysosomal storage disorder. Many of the mutations encountered in patients with Gaucher disease are missense alterations that may cause misfolding, decreased stability and/or mistrafficking of this lysosomal protein. […] These inhibitors include iminosugar analogs and three non-iminosugar inhibitors identified from a previous HTS of 62,000 compounds with the wild type recombinant enzyme. However, the enhancement of enzyme activity by the chaperone action of an enzyme inhibitor must be balanced against the direct inhibition of the enzyme. An enzyme activator could also function as a chaperone by binding to the enzyme and helping to correct its misfolding and mistrafficking. While activators for GC have not yet been identified, they may have better therapeutic potential than inhibitors. Therefore the discovery and development of chemical activators may provide a new strategy for the chaperone therapy. We have optimized a new assay using N370S mutant GC derived from the spleen of a Gaucher patient. […] In addition, the MLPCN compound library has expanded, which increases the chance of finding new and better probes. This confirmation assay tests for compound activity in spleen homogenate containing wildtype enzyme.
NCGC Assay Protocol Summary: This is a fluorogenic enzyme assay with 4-methylumbelliferyl-beta-D-glucopyranoside as the substrate and wildtype glucocerebrosidase from human spleen homogenate as the enzyme preparation. Upon the hydrolysis of this fluorogenic substrate, the resulting product, […] which can be detected by a standard fluorescence plate reader. Data were normalized to the controls for basal activity (without enzyme) and 100% activity (with enzyme). The AC50 values were determined from concentration-response data modeled with the standard Hill equation. Assay buffer: 50 mM citric acid (titrated with potassium phosphate to pH 5.0), 100 mM potassium chloride, 10 mM sodium chloride, 1 mM magnesium chloride, 0.01% Tween-20. 1536-well assay protocol: (1) Add 2 ul/well of spleen homogenate (27 ug final) (2) Add 23 nL compounds in DMSO solution. The final titration was 0.5 nM to 58 uM. (3) Add 2 ul of substrate (1 mM final) (4) Incubate at 37C for 40 min. (5) Add 2 ul stop solution (1M NaOH and 1M Glycine mixture, pH 10) (6) Detect the assay plate in a ViewLux plate reader (PerkinElmer) with Ex=365 nm and Em=440nm. Keywords: Glucocerebrosidase, beta-glucosidase, Gaucher Disease, pharmacological chaperone, chaperone therapy, high throughput screening, glucocerebrosidase inhibitor, MLSMR, MLSCN, NIH Roadmap, qHTS and NCGC
For `CC(C)(C)C(=O)OCCNc1nc(-c2ccccc2)nc2ccccc12`, the Potency is 2240 nM (active).

On to `O=S(=O)(c1ccc(Cl)cc1)N1CCN(c2nc(-c3cccs3)nc3ccccc23)CC1`, for which the Potency is 1000 nM (active).

For `O=S(=O)(c1ccccc1C(F)(F)F)N1CCN(c2nc(-c3cccs3)nc3ccccc23)CC1`, the Potency was 398 nM (active).

For `N#Cc1ccc(S(=O)(=O)N2CCN(c3nc(-c4cccs4)nc4ccccc34)CC2)cc1`, the Potency was 2510 nM (active).

With `O=S(=O)(c1ccc2c(c1)OCCO2)N1CCN(c2nc(-c3cccs3)nc3ccccc23)CC1`, the Potency was 447 nM (active).

As to `NS(=O)(=O)c1ccc(S(=O)(=O)N2CCN(c3nc(-c4cccs4)nc4ccccc34)CC2)cc1`, the Potency is 5010 nM (active).

As for `CC(C)C(C)NC(=O)CSc1nc2scc(-c3ccco3)c2c(=O)n1-c1ccccc1` (stereo not given), the Potency result was “inactive”.

In the case of `S=C(NCCCc1cnc[nH]1)NCCCN(Cc1ccc(Cl)c(Cl)c1)c1ccc(Br)cn1`, the Potency is 355 nM (active).

On to `O=S(=O)(c1ccc2ccccc2c1)N1CCN(c2nc(-c3cccs3)nc3ccccc23)CC1`, for which the Potency was 282 nM (active).

`Cc1cc(C)cc(N(CC(=O)NC2CCCCCC2)S(=O)(=O)c2c(C)[nH]c(=O)[nH]c2=O)c1`: the Potency was 562 nM (active).
